Measured values from PubChem BioAssay (NCATS).
Results filed as inconclusive are left out. Unmarked numbers belong to inactive results. The call rests on the fitted dose curve; in most records, active means well fitted activation curve with a large enough effect; inconclusive means small, poorly fitted or top-dose-only effect, or effect the other way; inactive means flat fitted curve, though single readings scatter. Residues, ends and D or L forms follow the SMILES beside them. *: point of attachment. Cbz = O=C(OCc1ccccc1)*

Assay: qHTS Assay for Identification of Small Molecule Agonists for Thrombopoietin (TPO) Signaling Pathway (AID 917)
Conditions: TPO signaling pathway reporter cells, agonist qHTS, stimulated with TPO at its EC50; series mostly up to 38.5 µM; activity, positive = activation: at the top concentration
In short: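 Human TPO receptor–transfected Ba/F3 cells (murine, IL-3-dependent) in IL-3-deficient medium; compounds plus TPO at EC50, 26 pM final; 24 hrs, 37 C; GpIIb-luciferase luminescence after 10 min RT detection.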
On the % scale 0 is the no-effect control and ±100 the full control effect.

Row | Compound | activity, positive = activation [%]
1 | Oc1ccc(Cn2cc[nH]c2=S)cc1 | -13.2
2 | O=C(OCCN1CCOCC1)C1(c2ccccc2)CCCCC1 | -27.5
3 | COc1ccc2c(c1)c(CC(=O)O)c(C)n2Cc1ccc(Cl)cc1 | -26
4 | Fc1ccc(CN(C2=NCCN2)c2c(Cl)cccc2Cl)cc1 | -17.3
5 | Nc1ccc2c3c(cccc13)C(=O)NC2=O | -7.99
6 | c1ccc(CN2CCC3(CCCc4ccccc43)CC2)cc1 | -24.2
7 | NC(N)=[N+]1CCc2ccccc2C1 | -27.9
8 | CCCCCCCCCCC/C=C\C(C)(C)/C=C\CCCC(=O)O | -7.67
9 | N[C@@H](CS(=O)O)C(=O)O | -1.71
10 | c1ccc2c(c1)CC(N1CCN(c3cccc4c3OCCO4)CC1)C2 | -18.5
11 | COc1ccc(C(=O)NCc2cccnc2)cc1C(=O)NCc1cccnc1 | -2.96
12 | N[C@@H](Cc1c[nH]c2ccccc12)C(=O)O | 10.6
13 | NC(=O)CNCCC(c1ccccc1)c1ccccc1 | -8.65
14 | COc1ccccc1N1CCN(CCCCN2C(=O)c3ccccc3C2=O)CC1 | -5.49
15 | N#C/C(=C\c1ccc(O)c(O)c1)C(=O)NCCCNC(=O)/C(C#N)=C/c1ccc(O)c(O)c1 | -20.2
16 | N[C@@H](Cc1ccc(O)c(I)c1)C(=O)O | -23.7
17 | COc1cc(/C=C(\C#N)C(=O)c2ccc(O)c(O)c2)cc(I)c1O | -15.2
18 | O=c1onc2n1-c1cc(Br)ccc1OC2 | -10.4
19 | C[C@H](O)C(=O)C1=Nc2c(nc(N)[nH]c2=O)NC1 | -8.6
20 | CC(N)=O | -14
21 | CC(C)[C@H](NC(=O)OCc1ccccc1)C(=O)N[C@H](C=O)Cc1ccccc1 (Cbz-Val-Phe-aldehyde) | -24.9
